# Compound activity as filed in PubChem BioAssay.
# RORg inh – ROR gamma (mouse) transcription inhibition; 310,000 compounds, 5.4% hits; Drosophila S2 Gal4-RORgamma UAS-luciferase reporter, 20 h; AID 2551; P51450; Potency, µM (doses to about 53.6 µM), without a hit: top-dose activity change, negative = inhibition, most hits filed as inhibitors; further: nearly all actives have a fitted effect of over 60% in size
#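 In this cell-based reporter format, copper sulfate (700 uM final) drives Gal4–ROR gamma fusion expression from a metallothionein promoter in Drosophila Schneider cells; compounds preincubated 1 hr, reporter read after 20 hr at ambient temperature.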
# PLK1 PBD block – PLK1 (human) polo-box domain binding inhibition. 360,000 compounds, 2.8% hits. Plk1 PBD binding of FITC phosphopeptide, fluorescence polarization. P53350. Potency, µM, inactives show max response, negative = inhibition, most hits filed as inhibitors; further: series mostly up to about 57 µM; nearly all actives have a fitted effect of over 65% in size
# Sfp PPTase inh – inhibitors of Bacillus subtilis Sfp phosphopantetheinyl transferase; Q9F4F7; Biochemical Sfp PPTase activity, qHTS; Potency, µM, for inactives: largest response in the series, negative = inhibition, actives largely listed as inhibitors; 310,000 compounds, 3.5% hits; AID 1490;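 further: the enzyme is Sfp with the accession as filed and its product quenches rhodamine fluorescence; 0% = enzyme reaction without inhibitor and -100% = no enzyme wells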
#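 Compounds were incubated with enzyme (final 15 nM) for 15 min at room temperature before substrate addition started the reaction. Fluorescence at 525 nm excitation, 598 nm emission was recorded immediately and after 30 minutes.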
# Gal4-VP16 FLuc – inhibits Gal4-VP16 luciferase reporter, ROR gamma counter-screen; Drosophila S2 Gal4-VP16 UAS-luciferase, luminescence, 20 h; Potency, µM (top dose mostly 53.6 µM), inactives show at the highest dose activity, negative = inhibition, actives largely listed as inhibitors; 310,000 compounds, 3.5% hits;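 further: Gal4-VP16 expression switched on by copper sulfate through the metallothionein promoter; nearly all actives have a fitted effect of over 50% in size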
# ALDH1A1 block – inhibitors of human aldehyde dehydrogenase 1A1; AID 1030; P00352; Purified ALDH1A1, NADH fluorescence, propionaldehyde substrate; Potency, µM (series often up to 75.3 µM), inactives show at the top dose activity, negative = inhibition, hits mostly inhibitors; 220,000 compounds, 7.3% hits; active means well fitted inhibition curve with a large enough effect, not every such curve was filed as active; inconclusive means small, poorly fitted or top-dose-only effect, or another doubt; inactive means no such curve, though single readings can be large or run the other way;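 further: plate controls were no enzyme wells and a reference inhibitor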
# Target sequence (P00352 whole entry, looked up): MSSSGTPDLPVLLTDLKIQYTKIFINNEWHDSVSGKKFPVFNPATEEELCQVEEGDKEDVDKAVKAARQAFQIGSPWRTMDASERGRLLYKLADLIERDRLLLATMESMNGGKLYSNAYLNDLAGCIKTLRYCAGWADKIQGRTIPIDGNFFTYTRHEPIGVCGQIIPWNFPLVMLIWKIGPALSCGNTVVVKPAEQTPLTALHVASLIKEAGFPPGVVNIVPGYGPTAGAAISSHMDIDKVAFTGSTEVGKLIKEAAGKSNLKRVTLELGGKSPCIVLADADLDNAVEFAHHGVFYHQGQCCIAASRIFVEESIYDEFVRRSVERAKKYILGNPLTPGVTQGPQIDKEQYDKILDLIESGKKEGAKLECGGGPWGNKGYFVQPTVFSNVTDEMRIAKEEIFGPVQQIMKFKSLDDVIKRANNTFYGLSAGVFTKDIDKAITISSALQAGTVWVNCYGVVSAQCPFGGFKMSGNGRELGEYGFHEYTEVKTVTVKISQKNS
# Numbers without * were called inactive; ? = inconclusive; . = no result given; [ ] = remark or other dose. This is a sample that favours compounds with a hit; in the whole collection about 12% have one here. Unless noted, the call rests on the fitted dose curve; in most records, active means well fitted curve in the direction sought with a large enough effect; inconclusive means small, poorly fitted or top-dose-only effect, or another doubt; inactive means no such curve, though single readings can be large; an effect the other way counts as inactive or inconclusive. Unless noted, on the % scale 0 is the no-effect control and ±100 the full control effect; potency means the concentration at half of the fitted maximal effect.
SMILES,RORg inh,PLK1 PBD block,Sfp PPTase inh,Gal4-VP16 FLuc,ALDH1A1 block
COc1ccc(C(c2c(C)[nH]n(-c3ccccc3)c2=O)c2c(C)[nH]n(-c3ccccc3)c2=O)cc1OC,20.2%,2.67µM*,0.6%,-1.2%,8.91µM*
O=C(NCc1cccnc1)/C(=C/c1ccc(-c2cccc(C(F)(F)F)c2)o1)NC(=O)c1ccccc1,?,-11.5%,5.0%,-13.6%,7.9%
O=c1c2cc(N3CCOCC3)ccc2[nH]c(=S)n1CCCN1CCCCC1,22.9%,1.0%,-0.2%,-6.0%,1.0%
O=C(CNC(=O)Cc1ccccc1)N=Nc1c(O)[nH]c2ccccc12,-1.6%,-12.5%,15.1%,6.5%,.
COc1ccc(C(=O)CSc2nnc(-c3cccnc3)n2Cc2ccco2)cc1,6.9%,-13.0%,-0.3%,0.4%,0.0%
O=Cc1ccc(B(O)O)cc1,-13.8%,.,6.2%,4.4%,-7.1%
CC(/C=N/NC(=O)CSc1ccccn1)=C\c1ccc(C(C)C)cc1,-77.8%,-7.6%,-12.8%,-29.8%,25.1µM*
COc1ccccc1C(=O)NCc1ccccn1,8.91µM*,-14.6%,20.1%,13.4%,-4.9%
Cc1ccc(S(=O)(=O)NCCC2=CCCCC2)cc1C(N)=O,?,-2.1%,6.6%,7.94µM*,.
COc1ccc(/C=C2/C(=O)N(c3nc4ccccc4s3)N=C2CSc2ccc(Cl)cc2)cc1,14.1µM*,8.44µM*,-13.2%,12.6µM*,?
Cc1ccc(C(=O)NN(C)c2nc3ccccc3nc2C(F)(F)F)cc1,-6.2%,-1.8%,3.1%,-12.5%,-1.7%
CC(C)(C)c1cc(=O)n2[nH]c(N)nc2n1,11.8%,-9.8%,?,-4.9%,7.8%
Cc1ccc(N=Cc2cccc(O)c2O)c(C)c1,10µM*,.,3.55µM*,?,?
O=S1(=O)N[C@H](Cc2ccccc2)COc2cc(N3CC[C@H](O)C3)ccc21,.,-5.9%,.,.,.
CCCS(=O)(=O)NC(=O)C1(C)CCN(C(=O)c2cc(F)cc(F)c2)C1 (centres undefined),.,-0.4%,.,.,.
Cc1nc(NNC(=O)c2ccc([N+](=O)[O-])cc2)cc(-c2ccccc2)n1,2.24µM*,-6.0%,11.4%,7.94µM*,?
Nc1nc(NCc2ccco2)nc(N2CCCCCC2)c1[N+](=O)[O-],?,2.2%,-22.1%,?,1.58µM*
C=C(CC(=O)OC)C[C@]1(CC(=O)OC)CC2(CC=C(C)C)C(=O)C(C(=O)c3ccccc3)=C(OC(=O)c3ccc(Br)cc3)C(CC=C(C)C)(C1)C2=O (some centres undefined),-7.8%[10 µM],.,1.4%,-4.2%[10 µM],2.2%[13.5 µM]
Cc1ccccc1OCC1Cn2c(nc3c2c(=O)n(C)c(=O)n3C)O1 (centres undefined),?,-5.8%,4.2%,-15.4%,.
COc1ccc(NC(=S)NCc2ccc(F)cc2)c(OC)c1,12.6µM*,-1.0%,20.1%,?,.
O=C(N/N=C/c1cc(Cl)ccc1O)c1ccncc1,3.16µM*,3.36µM*,1.1%,?,.
CCOC(=O)C(C)/C(C)=N/NC(=O)c1cc2ccccc2cc1O (centres undefined),11.2µM*,-6.4%,0.9%,12.6µM*,22.2%
COc1ccc(N2CCN(CC(=O)Nc3ccc(C)c(C)c3)CC2)cc1,9.3%,-2.7%,5.6%,1.4%,.
CCOc1ccc(/C=C/[N+](=O)[O-])c2ccccc12,?,3.36µM*,8.91µM*,?,28.2µM*
CC(=O)Nc1ccc(NC(=O)c2ccc(-c3ccnn3C)c3ccoc23)cc1,.,-12.0%,.,.,.
SMILES,RORg inh,PLK1 PBD block,Sfp PPTase inh,Gal4-VP16 FLuc,ALDH1A1 block
O=C(Cc1ccccc1)Nc1cccc([N+](=O)[O-])c1,15.8%,-9.6%,23.1%,-13.6%,-16.9%
COc1ccccc1NC(=S)NCc1ccc2c(c1)OCO2,17.8µM*,-11.5%,5.9%,?,-4.4%
CC(=O)Oc1cccc(N2C(=O)C3C4C=CC(C4)C3C2=O)c1 (centres undefined),-9.3%,-9.4%,22.6%,-6.1%,10.1%
NS(=O)(=O)c1ccc(NC(=S)Nc2ccn(Cc3cccc4ccccc34)n2)cc1,10µM*,-19.2%,27.0%,?,12.6µM*
O=C1OC2C[C@H]1[C@@H]1C(=O)N(Cc3ccccc3)CCC1C2I (some centres undefined),-7.4%,.,10.9%,2.7%,-21.2%
O=C(CSc1nc2c(cnn2-c2ccccc2)c(=O)[nH]1)N1CCOCC1,-14.1%,13.4µM*,-11.3%,5.9%,0.2%
CC1(c2ccccc2)NC(=S)N2C1NC(=S)N2c1ccccc1 (centres undefined),-0.8%,-29.0%,-14.7%,2.0%,31.6µM*
O=C(O)C1CCN(S(=O)(=O)c2ccc3[nH]ccc3c2)CC1,.,-3.5%,.,.,.
CCCCn1c(SCC(=O)Nc2ccc(OC)cc2)nc2ccc(N3CCOCC3)cc2c1=O,?,-13.4%,-37.5%,10µM*,?
COc1cc(OC)c(-c2nnc3n(CCc4ccccc4)c(=O)c4ccccc4n23)cc1OC,?,.,10.3%,-1.4%,?
COc1ccc2ccccc2c1C1CC(=O)N2CN(C3CCCCC3)CSC2=C1C#N (centres undefined),-34.1%,13.4µM*,12.6µM*,8.1%,28.2µM*
CCS(=O)(=O)N1CCN(Cc2ccc([N+](=O)[O-])cc2)CC1,6.5%[10 µM],2.2%,79.4µM*,4.5%,?
O=C(NCC1CCCO1)Nc1cccc(Cl)c1 (centres undefined),42.1%,-1.1%,8.9%,15.7%,7.0%
CC1(C(=O)NS(=O)(=O)c2ccc(C#N)cc2)CCN1C(=O)C1(c2ccccc2)CCCC1 (centres undefined),.,-3.6%,.,.,.
O=C(CSc1nnc(C2COc3ccccc3O2)o1)N1CCCC1 (centres undefined),13.0%,21.2µM*,?,5.9%,?
CCOC(=O)C1CCCCN1Cc1ccc(OC)c(OC)c1 (centres undefined),-11.8%,-7.8%,-13.0%,0.2%,.
CCOC(=O)c1cnc(-n2nc(C)cc2C)nc1Oc1ccccc1F,5.01µM*,-1.0%,-14.3%,?,.
Clc1cccc(-c2nn3c(COc4ccccc4)nnc3s2)c1,-2.1%,.,12.4%,0.1%,3.3%
Cc1cc2c(=Cc3ccc(N(C)C)cc3)c3ccccc3n2[n+]1C,.,12.8%,.,.,.
CCc1nonc1NC(=O)c1oc2ccccc2c1C,-21.5%,-5.5%,11.9%,-24.9%,.
CCOC(=O)C1=C(O)/C(=C\c2ccc(CNS(=O)(=O)c3ccc(Br)cc3)o2)N=C1C,22.8%,?,?,-2.2%,0.0%
Nc1cc(=O)nc(SCC(=O)Nc2ccccc2Cl)n1-c1ccccc1,18.3%,-8.5%,20.2%,-6.3%,8.5%
C/C(N)=C(/C#N)C(=O)CSc1nc2ccccc2c(=O)n1-c1ccccc1C,?,-4.7%,-15.0%,-3.6%,28.2µM*
COc1ccc(-n2c(-c3ccc(Br)cc3)c[n+]3c2CCCCC3)cc1,?,-15.1%,15.3%,?,9.6%
